Screening data as filed in PubChem BioAssay.
Giardia killer = kills Giardia lamblia; actives 0.15% (n = 340,000); activity change, % at 7.66 µM, hits read low; Giardia lamblia trophozoite viability; in the data active means activity change below about -80%; inconclusive means between about -30% and that limit;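 further: parasites exposed to compound for two days anaerobically before the ATP read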
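Trophozoites 100 cells/well + cpd; 48 hrs, 37 deg C, anaerobic. ATPLite 1-Step added, 15-30 min RT, luminescence read (ATP-based viability).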
KCNH2 WT inh = KCNH2 (human, wildtype) channel inhibition. Q12809. U2OS, BacMam KCNH2, thallium flux FluxOr; active compounds read low. activity change, % at 1.84 µM. actives 0.37% (n = 340,000). AID 720551;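 active means maximum activity change below -70%; inconclusive means maximum activity change between -70% and -50%; inactive means maximum activity change above -50%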
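U2OS cells transduced with wild-type KCNH2 virus are loaded with FluxOr dye for 45 min, and thallium flux is measured in kinetic reads before and after stimulation buffer. Rate constants are normalized to DMSO controls.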
Coupling enz = coupling enzyme interference in Giardia aldolase counter-screen; activity change, negative = inhibition, % at 58.2 µM, hits read low; coupling enzyme system counterscreen, AmpLite Red fluorescence; actives 0.67% (n = 290,000); in the data active means activity change below about -30%
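Counterscreen lacking aldolase: glyceraldehyde-3-phosphate coupling-enzyme reagent preincubated 10 min at RT with compound (at 57.5 uM final), then substrate/coupling system with AmpLite Red added; fluorescence read at 525/598 nm after 20 min RT.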
USP1 inh = inhibitors of human USP1/UAF1 deubiquitinase | O94782 | recombinant USP1/UAF1, Ub-Rhodamine cleavage fluorescence | Potency, µM (titrated, usually from 57.1 µM), for inactives: top-dose activity change, negative = inhibition, hits mostly inhibitors | actives 0.23% (n = 390,000); active means well fitted inhibition curve with a large enough effect; inconclusive means small, poorly fitted or top-dose-only effect; inactive means no such curve, though single readings can be large or run the other way; further: potency means the concentration at half of the fitted maximal effect; nearly all actives have a fitted effect of over 60% in size
Target sequence (O94782 whole entry, looked up): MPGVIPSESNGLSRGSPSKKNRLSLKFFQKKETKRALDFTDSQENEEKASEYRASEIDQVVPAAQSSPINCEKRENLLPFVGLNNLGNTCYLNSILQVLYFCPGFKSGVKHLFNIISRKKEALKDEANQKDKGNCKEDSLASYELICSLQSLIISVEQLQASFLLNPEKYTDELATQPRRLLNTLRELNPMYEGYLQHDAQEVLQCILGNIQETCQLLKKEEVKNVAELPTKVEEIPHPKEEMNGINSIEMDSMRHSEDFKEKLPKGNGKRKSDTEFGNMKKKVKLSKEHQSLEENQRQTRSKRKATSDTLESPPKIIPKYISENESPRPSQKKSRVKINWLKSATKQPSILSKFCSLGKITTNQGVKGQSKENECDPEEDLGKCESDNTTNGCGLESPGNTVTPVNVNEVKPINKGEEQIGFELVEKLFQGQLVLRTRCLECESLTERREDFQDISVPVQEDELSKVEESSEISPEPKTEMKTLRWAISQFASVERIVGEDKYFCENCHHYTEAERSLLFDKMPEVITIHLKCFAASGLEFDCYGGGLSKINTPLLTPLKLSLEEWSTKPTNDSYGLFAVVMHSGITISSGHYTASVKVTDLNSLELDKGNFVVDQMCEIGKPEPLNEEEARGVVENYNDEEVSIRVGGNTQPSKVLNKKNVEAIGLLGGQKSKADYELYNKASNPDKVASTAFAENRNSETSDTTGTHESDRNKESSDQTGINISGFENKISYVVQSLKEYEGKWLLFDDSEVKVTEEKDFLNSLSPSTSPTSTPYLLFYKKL
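Step one: compound is pinned into 1nM USP1/UAF1 in HEPES pH 7.8 buffer with TCEP. Step two: 15 min room-temperature incubation. Step three: Ub-Rho (150nM final) starts cleavage, tracked by fluorescence over six one-minute reads.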
KCNH2 3.1 block = KCNH2 3.1 (human) potassium channel inhibition; U2OS KCNH2 3.1, thallium flux FluxOr; active compounds read low; activity change, % (tested at about 1.8 µM); actives 0.95% (n = 340,000);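 active means maximum activity change below -70%; inconclusive means maximum activity change from -70% to -50%; inactive means maximum activity change above -50%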;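 further: thallium influx rate constant from kinetic fluorescence after stimulation buffer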
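Virally transduced U2OS (3.1 isoform, 4 h infection in dark at RT) → overnight 37 C → FluxOr + Red40 in HBSS/HEPES, 45 min → stimulation buffer, 2 min kinetic read → rate constant vs DMSO controls.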
Numbers without * were called inactive; ? = inconclusive; / = not tested or not shown; ! = repeats disagree. Shown are actives, neighbours in structure and some others; about 1.7% of the full set was active somewhere. On the % scale 0 is the no-effect control and ±100 the full control effect.

SMILES	Giardia killer	KCNH2 WT inh	Coupling enz	USP1 inh	KCNH2 3.1 block
CCC(=O)Nc1ccccc1-c1nc2ccccc2n(C(C)C(=O)Nc2cccc(Cl)c2C)c1=O (configuration not stated)	/	/	/	-6%	/
Cc1cccc(NC(=O)c2c(C)oc3ncnc(N4CCCCC4)c23)c1C	/	/	/	-13%	/
O=c1cc2c(nn1Cc1ccc(Cl)cc1)-c1ccccc1CC2	-10	-8	-8	-7%	-95*
Oc1ccc2oc3c(c2c1C=NCc1ccncc1)CCCC3	12	3	-36*	-21%	-9
Cc1c(CC(=O)N[C@@H](CCCNC(N)=O)C(=O)O)c(=O)oc2cc3oc4c(c3cc12)CCCC4	/	/	2	/	/
CC(=O)Nc1ccc(NC(=O)CCc2c(C)nc3c(c(C)nn3-c3ccc(C)cc3)c2C)cc1	/	/	/	-22%	/
COCCCn1[nH]c2c3c(ccc2c1=O)C(=O)c1ccccc1C3=O	-93*	-8	-49*	-22%	4
COc1ccc(CCN2CCCC(CN(C)Cc3cccc(OC)c3)C2)cc1 (configuration not stated)	-26	-25	2	-17%	-74*
O=C(CCN1CCN(C(c2ccccc2)c2ccccc2)CC1)N/N=C/c1ccc(O)cc1	3	0	2	-17%	-80*
Cc1ccc(C2C(C#N)=C(N)SC(N)=C2C#N)cc1	5	2	-16	?	-2
CN1CC=C2C(C#N)=C(N)C(C#N)(C#N)[C@H](c3ccoc3)[C@H]2C1	2	11	-31*	?	-2
CCOc1cc(N2CCOCC2)c(OCC)cc1NC(C)C(=O)N1CCC(C)CC1 (configuration not stated)	-11	10	-47*	-26%	-5
COC(=O)N1c2ccccc2C23[C@@H]4CN5CCC[C@]6(CCC12C(O)(C6)C4=O)[C@H]53	/	/	-5	/	/
CN(C)c1ccc(C2/C(=C(/O)c3ccc(Br)cc3)C(=O)C(=O)N2C)cc1 (configuration not stated)	-19	-2	-2	-15%	-176*
COC1=CC(=O)c2ccccc2C1=O	-16	-1	/	13µM*	-3
Cc1oc(/N=C/c2c(O)ccc3ccccc23)c(C#N)c1C	/	/	-30*	/	/
Cc1ccc(NCc2cccn2-c2nnc(N3CCC(C(=O)NCc4ccc(F)cc4)CC3)s2)cc1	/	/	/	-25%	/
CCCCCCCn1c(=N)n(CC(O)c2ccco2)c2ccccc21 (configuration not stated)	0	-38	1	-19%	-106*
Cc1cc(C)c2c(CC(=O)Nc3ccc(S(=O)(=O)Nc4nc(C)cc(C)n4)cc3)coc2c1	/	/	/	-16%	/
O=C1C(Nc2ccc(O)cc2)=C/C(=N/S(=O)(=O)c2cccs2)c2ccccc21	0	17	-37*	4.5µM*	-3
COc1cccc(CNC(=O)CCC2CCCN(C(=O)CCn3cncn3)C2)c1 (configuration not stated)	0	3	0	-3%	-94*
O=C1NC2(CCCCCC2)C(=O)N1Cc1ccc(Cl)cc1Cl	-22	-13	3	-15%	-19
Cc1c(N=c2scc(-c3ccccc3)n2C)c(=O)n(-c2ccccc2)n1C	14	0	5	5%	-48
N#Cc1cccc(N=Cc2c(O)ccc3ccccc23)c1	1	3	-38*	-17%	-17
Cc1oc(/N=C/c2ccccc2O)c(C#N)c1C	6	7	-16	-9%	7
SMILES	Giardia killer	KCNH2 WT inh	Coupling enz	USP1 inh	KCNH2 3.1 block
CCCN(CCC)CC(C)(C)NS(=O)(=O)c1ccc(Cl)cc1	-7	0	0	-13%	-140*
O=C(O)c1ccc(NC2=C/C(=N/S(=O)(=O)c3cccs3)c3ccccc3C2=O)cc1	/	-5	/	5µM*	9
COc1ccc(C2/C=C\CN(CC(C)C)C(Cc3ccccc3)C(=O)N2Cc2ccc(F)cc2)cc1 (configuration not stated)	18	/	-4	/	/
COc1ccc(C2c3c(n(C)c4ccccc34)C(=O)N2CC(=O)Nc2c(C)cc(C)cc2C)cc1 (configuration not stated)	/	/	/	-11%	/
O=C(OCc1cn([C@H]2C[C@H](c3ccc(Cl)cc3)N(Cc3cccs3)C[C@@H]2O)nn1)c1ccccc1	/	14	/	-18%	-25
CCN(c1ccccc1)c1nc(N)nc(C#N)n1	-4	/	/	/	/
COC1=CC(=O)C=C(OC)C1=O	-24	15	-81*	-7%	-19
Fc1cccc(Cl)c1CSC1=NCCS1	5	-7	1	-17%	-1
CCC(CC)c1nnc(NC(=O)c2nc3nc(C)cc(C)n3n2)s1	4	4	13	6%	-110*
O=C1N(Cc2ccccc2Cl)c2ccccc2C1(O)c1c[nH]c2ccccc12 (configuration not stated)	/	/	/	-32%	/
CC(C)(C)OC(=O)N/N=C\c1ccc([N+](=O)[O-])s1	1	-20	0	-7%	-11
N#C/C(=C/c1ccc(N2CCOCC2)o1)c1nc2ccccc2[nH]1	-1	-19	-25	25µM*	-25
COC(=O)c1c(C)nn(-c2ccc(F)cc2)c1-n1cccc1	/	/	/	-18%	/
O=[N+]([O-])c1nn(-c2ccc3c(c2)OCCO3)n(O)c1=NC1CCN(Cc2ccccc2)CC1	-82*	/	-3	-22%	12
Cc1ccc(-n2c(Cc3cccs3)nnc2SCC(=O)Nc2ccc(F)c(F)c2)cc1	7	-77*	0	-7%	-15
O=C(/C=C/c1ccc(Cl)cc1)N1CCN(c2ccc(Cl)cc2[N+](=O)[O-])CC1	15	-133*	1	0%	-96*
O=C(c1cccc(C(F)(F)F)c1)C1CCCN(Cc2cccn2-c2ncccn2)C1 (configuration not stated)	-5	-72*	0	-19%	-9
Oc1ccccc1CN1CCC(C(O)(c2ccccc2)c2ccccc2)CC1	?	3	-1	-19%	-86*
Cc1cc(C)c2nc(N(CCCN(C)C)C(=O)c3ccc4c(c3)OCCO4)sc2c1	14	-8	/	-1%	-86*
COc1ccc(-c2nc(CNS(=O)(=O)c3ccc(OC)c(OC)c3)cs2)cc1	4	4	0	-16%	-114*
CNC(=O)C1(C(F)(F)F)C/C(=C/CCO)CCCO1 (configuration not stated)	-8	/	3	/	/
CCOC(=O)c1c(NC(=O)CNCCO)sc(C)c1C	13	-9	-3	3%	-4
O=S(=O)(/N=C/c1c(O)ccc2ccccc12)c1ccccc1	-10	-1	-36*	-18%	-8
O=C(NC1CCCCCCC1)c1ccccc1-c1ccccc1	-17	6	-36*	-6%	11
CCOc1ccc(NC(=S)Nc2cccc3ccccc23)cc1	0	6	1	?	-2
CCOC(=O)c1[nH]c2ccccc2c1N=CN(C)C	2	24	/	-5%	-2
